Test results from the supplement of paper PMC12819154, “High-throughput peptide-centric local stability assay extends protein–ligand identification to membrane proteins, tissues and bacteria” (Nature Structural & Molecular Biology, 2025).
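Also: lysate desalted by size exclusion to strip endogenous ATP, peptide intensities built from DIA-NN precursor signals, and peptides missing any value discarded before comparison.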

Chain of UniProt P30855 (P30855 whole entry): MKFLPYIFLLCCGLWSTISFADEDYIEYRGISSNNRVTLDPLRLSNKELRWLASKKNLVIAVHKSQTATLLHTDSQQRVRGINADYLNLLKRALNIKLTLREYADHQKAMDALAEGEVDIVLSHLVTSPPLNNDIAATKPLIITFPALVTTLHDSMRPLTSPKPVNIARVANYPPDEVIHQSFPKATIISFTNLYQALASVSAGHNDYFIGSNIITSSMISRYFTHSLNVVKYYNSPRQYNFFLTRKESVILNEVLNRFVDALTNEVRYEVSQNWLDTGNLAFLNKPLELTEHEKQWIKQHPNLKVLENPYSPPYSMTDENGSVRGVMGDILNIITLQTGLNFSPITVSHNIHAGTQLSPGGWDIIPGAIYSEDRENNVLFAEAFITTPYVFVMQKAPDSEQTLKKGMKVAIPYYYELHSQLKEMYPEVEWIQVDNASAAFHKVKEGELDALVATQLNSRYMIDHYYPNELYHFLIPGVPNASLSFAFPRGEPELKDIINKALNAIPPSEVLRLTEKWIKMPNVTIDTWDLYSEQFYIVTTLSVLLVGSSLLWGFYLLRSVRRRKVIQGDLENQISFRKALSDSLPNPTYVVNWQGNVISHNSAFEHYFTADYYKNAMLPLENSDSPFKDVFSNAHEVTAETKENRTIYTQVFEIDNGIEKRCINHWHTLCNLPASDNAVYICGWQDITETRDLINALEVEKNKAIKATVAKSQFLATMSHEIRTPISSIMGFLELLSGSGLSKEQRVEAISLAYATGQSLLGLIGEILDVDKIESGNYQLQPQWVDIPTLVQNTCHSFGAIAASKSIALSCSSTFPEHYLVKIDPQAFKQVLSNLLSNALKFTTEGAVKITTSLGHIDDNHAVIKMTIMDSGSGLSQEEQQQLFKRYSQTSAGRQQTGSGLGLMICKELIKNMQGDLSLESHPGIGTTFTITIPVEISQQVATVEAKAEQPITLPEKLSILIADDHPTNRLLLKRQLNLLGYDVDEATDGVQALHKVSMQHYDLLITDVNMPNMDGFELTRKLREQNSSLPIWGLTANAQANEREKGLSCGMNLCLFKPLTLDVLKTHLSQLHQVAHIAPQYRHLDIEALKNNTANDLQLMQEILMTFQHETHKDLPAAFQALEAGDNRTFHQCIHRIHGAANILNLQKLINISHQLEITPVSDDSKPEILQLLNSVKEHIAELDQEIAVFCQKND
Chain of UniProt P77552 (P77552 whole entry): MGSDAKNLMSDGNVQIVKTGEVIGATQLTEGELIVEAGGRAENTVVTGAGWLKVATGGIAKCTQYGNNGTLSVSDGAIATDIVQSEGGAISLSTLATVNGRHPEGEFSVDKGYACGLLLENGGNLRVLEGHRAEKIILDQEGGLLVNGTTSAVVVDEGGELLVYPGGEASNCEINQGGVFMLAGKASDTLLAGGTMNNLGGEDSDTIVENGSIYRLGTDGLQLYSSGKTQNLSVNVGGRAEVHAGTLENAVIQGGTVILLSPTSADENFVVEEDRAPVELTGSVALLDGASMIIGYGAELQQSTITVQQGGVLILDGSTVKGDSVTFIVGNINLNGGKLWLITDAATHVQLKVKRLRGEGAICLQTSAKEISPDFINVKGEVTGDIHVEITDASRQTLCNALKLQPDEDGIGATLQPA
Chain of UniProt P64624 (P64624 whole entry): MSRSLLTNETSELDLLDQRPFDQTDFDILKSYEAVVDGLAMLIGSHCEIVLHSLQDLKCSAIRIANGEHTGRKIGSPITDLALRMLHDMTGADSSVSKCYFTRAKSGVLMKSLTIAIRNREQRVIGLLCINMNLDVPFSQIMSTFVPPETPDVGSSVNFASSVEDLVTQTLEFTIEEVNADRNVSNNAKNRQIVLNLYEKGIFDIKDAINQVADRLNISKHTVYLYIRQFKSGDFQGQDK
Chain of UniProt P0A8F8 (P0A8F8 whole entry): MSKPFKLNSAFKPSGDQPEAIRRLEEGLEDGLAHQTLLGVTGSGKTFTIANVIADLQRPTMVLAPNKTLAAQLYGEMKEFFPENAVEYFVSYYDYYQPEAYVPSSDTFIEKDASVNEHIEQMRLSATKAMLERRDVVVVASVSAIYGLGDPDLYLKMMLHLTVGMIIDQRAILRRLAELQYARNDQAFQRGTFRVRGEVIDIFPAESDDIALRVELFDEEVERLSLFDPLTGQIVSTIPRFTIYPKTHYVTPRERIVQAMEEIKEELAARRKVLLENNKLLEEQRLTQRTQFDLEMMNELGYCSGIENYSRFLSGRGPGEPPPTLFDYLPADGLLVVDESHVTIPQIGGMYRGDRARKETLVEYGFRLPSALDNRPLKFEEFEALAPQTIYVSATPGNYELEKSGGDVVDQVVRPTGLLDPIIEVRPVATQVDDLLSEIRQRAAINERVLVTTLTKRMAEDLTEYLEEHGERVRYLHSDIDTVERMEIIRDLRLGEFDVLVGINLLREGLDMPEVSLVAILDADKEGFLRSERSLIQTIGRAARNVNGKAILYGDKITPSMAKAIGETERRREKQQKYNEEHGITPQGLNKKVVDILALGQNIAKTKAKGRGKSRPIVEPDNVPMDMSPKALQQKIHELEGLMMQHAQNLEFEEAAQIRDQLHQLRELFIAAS
Chain of UniProt P76340 (P76340 whole entry): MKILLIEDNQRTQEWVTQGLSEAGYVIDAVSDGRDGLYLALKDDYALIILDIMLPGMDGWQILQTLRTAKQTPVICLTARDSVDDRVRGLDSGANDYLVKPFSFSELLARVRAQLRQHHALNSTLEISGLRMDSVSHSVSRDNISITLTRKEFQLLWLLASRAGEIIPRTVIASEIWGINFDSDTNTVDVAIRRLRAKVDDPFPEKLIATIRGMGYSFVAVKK
Chain of UniProt P46887 (P46887 whole entry): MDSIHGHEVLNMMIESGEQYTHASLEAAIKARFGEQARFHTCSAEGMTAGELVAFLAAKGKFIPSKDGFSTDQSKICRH
Chain of UniProt P14375 (P14375 whole entry): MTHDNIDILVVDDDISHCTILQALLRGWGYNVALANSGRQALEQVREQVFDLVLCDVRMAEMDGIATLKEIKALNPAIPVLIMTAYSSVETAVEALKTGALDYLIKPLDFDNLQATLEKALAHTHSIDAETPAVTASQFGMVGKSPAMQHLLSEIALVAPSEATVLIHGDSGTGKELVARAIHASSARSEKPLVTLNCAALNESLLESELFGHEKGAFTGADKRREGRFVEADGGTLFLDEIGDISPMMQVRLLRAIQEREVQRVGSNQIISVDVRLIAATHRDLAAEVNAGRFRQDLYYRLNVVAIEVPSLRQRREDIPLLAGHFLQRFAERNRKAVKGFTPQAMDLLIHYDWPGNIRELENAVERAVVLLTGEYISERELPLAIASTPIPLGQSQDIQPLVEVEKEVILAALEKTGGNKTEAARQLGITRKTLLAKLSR
Chain of UniProt Q06065 (Q06065 whole entry): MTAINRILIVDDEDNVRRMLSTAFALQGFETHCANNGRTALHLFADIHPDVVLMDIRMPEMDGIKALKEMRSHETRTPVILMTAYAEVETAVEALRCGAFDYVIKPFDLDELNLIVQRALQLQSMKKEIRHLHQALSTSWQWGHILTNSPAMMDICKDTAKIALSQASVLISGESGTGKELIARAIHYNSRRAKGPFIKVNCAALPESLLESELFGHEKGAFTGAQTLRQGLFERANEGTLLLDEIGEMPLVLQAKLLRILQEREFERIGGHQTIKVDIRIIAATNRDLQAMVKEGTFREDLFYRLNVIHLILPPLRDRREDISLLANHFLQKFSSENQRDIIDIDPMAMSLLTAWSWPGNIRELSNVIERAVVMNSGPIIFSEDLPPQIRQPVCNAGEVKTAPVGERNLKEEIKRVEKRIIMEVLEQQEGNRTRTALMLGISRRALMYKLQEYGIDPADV
Chain of UniProt P08394 (P08394 whole entry): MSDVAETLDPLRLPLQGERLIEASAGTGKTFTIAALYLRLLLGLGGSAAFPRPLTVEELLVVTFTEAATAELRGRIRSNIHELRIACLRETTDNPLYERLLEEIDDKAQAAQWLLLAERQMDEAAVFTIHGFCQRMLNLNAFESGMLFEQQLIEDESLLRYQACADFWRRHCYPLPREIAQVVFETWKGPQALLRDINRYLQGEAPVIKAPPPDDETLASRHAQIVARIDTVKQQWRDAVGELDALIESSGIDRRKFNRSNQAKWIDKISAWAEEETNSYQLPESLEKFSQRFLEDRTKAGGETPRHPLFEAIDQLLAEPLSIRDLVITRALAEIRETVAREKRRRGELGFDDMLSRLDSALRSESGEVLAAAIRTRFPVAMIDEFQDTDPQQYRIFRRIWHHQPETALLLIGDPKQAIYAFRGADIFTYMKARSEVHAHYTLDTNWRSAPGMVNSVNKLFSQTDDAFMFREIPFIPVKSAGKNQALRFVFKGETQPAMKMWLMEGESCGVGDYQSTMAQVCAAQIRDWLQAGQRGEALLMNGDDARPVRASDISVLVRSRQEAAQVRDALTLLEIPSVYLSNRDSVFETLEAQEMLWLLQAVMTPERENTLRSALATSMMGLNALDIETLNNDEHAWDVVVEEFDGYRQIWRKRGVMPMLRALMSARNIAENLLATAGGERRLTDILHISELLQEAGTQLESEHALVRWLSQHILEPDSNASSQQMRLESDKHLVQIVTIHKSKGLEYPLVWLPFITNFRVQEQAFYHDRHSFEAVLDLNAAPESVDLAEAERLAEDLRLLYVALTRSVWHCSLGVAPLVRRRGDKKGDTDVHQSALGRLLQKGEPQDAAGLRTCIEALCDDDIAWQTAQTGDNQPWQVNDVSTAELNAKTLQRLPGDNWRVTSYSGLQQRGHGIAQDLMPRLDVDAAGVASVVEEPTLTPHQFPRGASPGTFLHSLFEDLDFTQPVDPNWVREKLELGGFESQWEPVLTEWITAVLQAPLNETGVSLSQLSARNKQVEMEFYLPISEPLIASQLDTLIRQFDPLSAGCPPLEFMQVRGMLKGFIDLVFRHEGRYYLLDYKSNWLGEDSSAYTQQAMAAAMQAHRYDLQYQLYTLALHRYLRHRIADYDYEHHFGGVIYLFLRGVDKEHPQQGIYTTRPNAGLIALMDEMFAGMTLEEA

These targets were tested with Nc1ncnc2c1ncn2[C@@H]1O[C@H](COP(=O)(O)OP(=O)(O)OP(=O)(O)O)[C@@H](O)[C@H]1O [adenosine 5'-triphosphate] (assay: log2 fold change of tryptic peptide abundance, ligand vs vehicle (limited proteolysis) (log2 ratio); higher = more trypsin-susceptible (destabilized)). Conditions: ligand concentration: 5 mM; sample: E. coli desalted lysate; replicate design: treated before aliquoting.
Description: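 HT-PELSA: desalted E. coli K-12 BW25113 lysate (with 12 mM MgCl2) incubated with 5 mM ATP (pH 7) or water for 30 min at 25 C, then a 4 min trypsin pulse at 22 C. Peptides were quantified by DIA-MS (4 replicates). Value is the peptide log2 fold change (treated/control); negative = stabilized. Scale: negative = ligand-stabilized region.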
With “UniProt P36928 (peptide sequence: EAVSEWLYR, peptide start residue: 44)” the log2 fold change was 0.728. With “UniProt P03813 (peptide sequence: YTMEQDFYR, peptide start residue: 127)” the log2 fold change was -0.699. With “UniProt P77552 (peptide sequence: AENTVVTGAGWLK, peptide start residue: 41)” the log2 fold change was 0.332. Target “UniProt P46887 (peptide sequence: GKFIPSKDGFSTDQSK, peptide start residue: 60)” has a log2 fold change of 0.606. “UniProt P37774 (peptide sequence: TMVIVTHEMSFAR, peptide start residue: 196)” gave a log2 fold change of 1.7. For “UniProt P0A8F8 (peptide sequence: AILYGDKITPSMAK, peptide start residue: 550)”, the log2 fold change was -0.631. Work on “UniProt Q06065 (peptide sequence: FSSENQR, peptide start residue: 334)” yielded a log2 fold change of -2.8. With “UniProt P08394 (peptide sequence: HCYPLPR, peptide start residue: 171)” the log2 fold change was 1.13. For “UniProt P64624 (peptide sequence: QIVLNLYEK, peptide start residue: 192)”, the log2 fold change was 0.361. “UniProt P23841 (peptide sequence: LNMSQPPLSIHIK, peptide start residue: 31)” was tested, and the log2 fold change was -0.876. “UniProt P76422 (peptide sequence: NTHGTGCTLSAALAALRPR, peptide start residue: 207)” showed a log2 fold change of -1.45. For “UniProt P03024 (peptide sequence: HSVSTPSLEASHHATSD, peptide start residue: 327)”, the log2 fold change was 0.482. With “UniProt P24192 (peptide sequence: PAPQQVCDDPR, peptide start residue: 310)” the log2 fold change was -0.597. “UniProt P14081 (peptide sequence: EHLLQLPER, peptide start residue: 159)” gave a log2 fold change of -1.29. Target “UniProt P75863 (peptide sequence: WVGPQMTR, peptide start residue: 122)” has a log2 fold change of -0.577. With “UniProt P22255 (peptide sequence: ESFLNPGFR, peptide start residue: 234)” the log2 fold change was 0.721. For “UniProt P14375 (peptide sequence: LNVVAIEVPSLR, peptide start residue: 302)”, the log2 fold change was -1.45. “UniProt P76938 (peptide sequence: RVHAQVMDYLTNGIPERPAR, peptide start residue: 137)” was tested, and the log2 fold change was 0.412. “UniProt P76340 (peptide sequence: ILLIEDNQR, peptide start residue: 3)” gave a log2 fold change of -0.349. In the case of “UniProt P25516 (peptide sequence: KTLGLTGEEK, peptide start residue: 823)”, the log2 fold change is reported as -0.721. In the case of “UniProt P37902 (peptide sequence: ALFKEPNDKALN, peptide start residue: 291)”, the log2 fold change is reported as 1.12. “UniProt Q47146 (peptide sequence: GITLPSNSTGGVK, peptide start residue: 375)” was tested, and the log2 fold change was -0.706. With “UniProt P77374 (peptide sequence: INHPDRLNYPMKR, peptide start residue: 106)” the log2 fold change was -0.781. In the case of “UniProt P30855 (peptide sequence: YSQTSAGR, peptide start residue: 888)”, the log2 fold change is reported as 0.38. “UniProt P39353 (peptide sequence: EGVIGEILSCHTKR, peptide start residue: 135)” gave a log2 fold change of -0.665. “UniProt P27240 (peptide sequence: IKDLVVFTDENNSK, peptide start residue: 7)” was tested, and the log2 fold change was -0.431. “UniProt P0AB77 (peptide sequence: AGMDSHGFGMASVR, peptide start residue: 67)” showed a log2 fold change of -0.449. “UniProt P24188 (peptide sequence: NHYEYEVGHFENALEIPADTFR, peptide start residue: 157)” was tested, and the log2 fold change was 0.32. In the case of “UniProt P31554 (peptide sequence: GNIMWENEFR, peptide start residue: 268)”, the log2 fold change is reported as -0.46. Work on “UniProt P10423 (peptide sequence: KSWHNVTGSTVIAAHEGK, peptide start residue: 90)” yielded a log2 fold change of -0.451. With “UniProt Q46906 (peptide sequence: AEGFFCIHR, peptide start residue: 99)” the log2 fold change was -0.839. Work on “UniProt P33643 (peptide sequence: IKEWILDQR, peptide start residue: 36)” yielded a log2 fold change of -0.691. For “UniProt P33602 (peptide sequence: IAPYYHLFGSDELSQR, peptide start residue: 812)”, the log2 fold change was 0.28. “UniProt P77499 (peptide sequence: SVNVGFSGGEK, peptide start residue: 141)” gave a log2 fold change of -0.896. Target “UniProt P71298 (peptide sequence: QNRPTVTAHAYR, peptide start residue: 218)” has a log2 fold change of -1.54. In the case of “UniProt P67910 (peptide sequence: YFNVYGPR, peptide start residue: 167)”, the log2 fold change is reported as -0.736. In the case of “UniProt P37313 (peptide sequence: GTKDQIFNNPR, peptide start residue: 244)”, the log2 fold change is reported as 1.01. “UniProt P76502 (peptide sequence: VLVSPFLR, peptide start residue: 48)” showed a log2 fold change of 0.397. With “UniProt P14377 (peptide sequence: LVALGHLAAGVAHEIR, peptide start residue: 242)” the log2 fold change was 1.01. In the case of “UniProt P45523 (peptide sequence: GTLIDGKEFDNSYTR, peptide start residue: 173)”, the log2 fold change is reported as 0.527.
